# According to PubChem BioAssay:
# Activity calls are given as the source filed them.
# Legend:
# [1] = binders of probe aFSTL3 on microarray, primary screen, stem cell growth factor project, biochemical, small-molecule microarray, fluorescence 635/667 (AID 1064); conditions: higher = more signal;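 note: measures binding of the biotinylated anti-FSTL3 antibody to printed compounds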
# [2] = binders from COS7 lysate, DM2A8 probe, primary screen, torsin A project, cell lysate, small-molecule microarray, fluorescence 635/667 (AID 1065); conditions: higher = more signal, COS7 lysate expressing mutant human TOR1A
# [3] = binders of probe aFGF2 on microarray, primary screen, stem cell growth factor project, biochemical, small-molecule microarray, fluorescence 635/667 (AID 1067); conditions: higher = more signal;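 note: measures binding of biotinylated aFGF2 protein to printed compounds on slides; z-score merges feature fluorescence and signal-to-noise across triplicate slides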
# [4] = binders of probe aFGF10 on microarray, primary screen, stem cell growth factor project, biochemical, small-molecule microarray, fluorescence 635/667 (AID 1071); conditions: higher = more signal;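 note: score merges 667 nm spot intensity and signal to noise from triplicate slides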
# [5] = molecular target: Neurogenic locus notch homolog protein 2 (Homo sapiens) (UniProt Q04721); assay: Notch2 binders on small-molecule microarrays, primary screen, biochemical, small-molecule microarray, 635 nm fluorescence, stem cell growth factors (AID 1073); conditions: Notch2 binding, higher = more signal
# Chain of Neurogenic locus notch homolog protein 2 (Homo sapiens) (Q04721 whole entry, looked up, canonical isoform): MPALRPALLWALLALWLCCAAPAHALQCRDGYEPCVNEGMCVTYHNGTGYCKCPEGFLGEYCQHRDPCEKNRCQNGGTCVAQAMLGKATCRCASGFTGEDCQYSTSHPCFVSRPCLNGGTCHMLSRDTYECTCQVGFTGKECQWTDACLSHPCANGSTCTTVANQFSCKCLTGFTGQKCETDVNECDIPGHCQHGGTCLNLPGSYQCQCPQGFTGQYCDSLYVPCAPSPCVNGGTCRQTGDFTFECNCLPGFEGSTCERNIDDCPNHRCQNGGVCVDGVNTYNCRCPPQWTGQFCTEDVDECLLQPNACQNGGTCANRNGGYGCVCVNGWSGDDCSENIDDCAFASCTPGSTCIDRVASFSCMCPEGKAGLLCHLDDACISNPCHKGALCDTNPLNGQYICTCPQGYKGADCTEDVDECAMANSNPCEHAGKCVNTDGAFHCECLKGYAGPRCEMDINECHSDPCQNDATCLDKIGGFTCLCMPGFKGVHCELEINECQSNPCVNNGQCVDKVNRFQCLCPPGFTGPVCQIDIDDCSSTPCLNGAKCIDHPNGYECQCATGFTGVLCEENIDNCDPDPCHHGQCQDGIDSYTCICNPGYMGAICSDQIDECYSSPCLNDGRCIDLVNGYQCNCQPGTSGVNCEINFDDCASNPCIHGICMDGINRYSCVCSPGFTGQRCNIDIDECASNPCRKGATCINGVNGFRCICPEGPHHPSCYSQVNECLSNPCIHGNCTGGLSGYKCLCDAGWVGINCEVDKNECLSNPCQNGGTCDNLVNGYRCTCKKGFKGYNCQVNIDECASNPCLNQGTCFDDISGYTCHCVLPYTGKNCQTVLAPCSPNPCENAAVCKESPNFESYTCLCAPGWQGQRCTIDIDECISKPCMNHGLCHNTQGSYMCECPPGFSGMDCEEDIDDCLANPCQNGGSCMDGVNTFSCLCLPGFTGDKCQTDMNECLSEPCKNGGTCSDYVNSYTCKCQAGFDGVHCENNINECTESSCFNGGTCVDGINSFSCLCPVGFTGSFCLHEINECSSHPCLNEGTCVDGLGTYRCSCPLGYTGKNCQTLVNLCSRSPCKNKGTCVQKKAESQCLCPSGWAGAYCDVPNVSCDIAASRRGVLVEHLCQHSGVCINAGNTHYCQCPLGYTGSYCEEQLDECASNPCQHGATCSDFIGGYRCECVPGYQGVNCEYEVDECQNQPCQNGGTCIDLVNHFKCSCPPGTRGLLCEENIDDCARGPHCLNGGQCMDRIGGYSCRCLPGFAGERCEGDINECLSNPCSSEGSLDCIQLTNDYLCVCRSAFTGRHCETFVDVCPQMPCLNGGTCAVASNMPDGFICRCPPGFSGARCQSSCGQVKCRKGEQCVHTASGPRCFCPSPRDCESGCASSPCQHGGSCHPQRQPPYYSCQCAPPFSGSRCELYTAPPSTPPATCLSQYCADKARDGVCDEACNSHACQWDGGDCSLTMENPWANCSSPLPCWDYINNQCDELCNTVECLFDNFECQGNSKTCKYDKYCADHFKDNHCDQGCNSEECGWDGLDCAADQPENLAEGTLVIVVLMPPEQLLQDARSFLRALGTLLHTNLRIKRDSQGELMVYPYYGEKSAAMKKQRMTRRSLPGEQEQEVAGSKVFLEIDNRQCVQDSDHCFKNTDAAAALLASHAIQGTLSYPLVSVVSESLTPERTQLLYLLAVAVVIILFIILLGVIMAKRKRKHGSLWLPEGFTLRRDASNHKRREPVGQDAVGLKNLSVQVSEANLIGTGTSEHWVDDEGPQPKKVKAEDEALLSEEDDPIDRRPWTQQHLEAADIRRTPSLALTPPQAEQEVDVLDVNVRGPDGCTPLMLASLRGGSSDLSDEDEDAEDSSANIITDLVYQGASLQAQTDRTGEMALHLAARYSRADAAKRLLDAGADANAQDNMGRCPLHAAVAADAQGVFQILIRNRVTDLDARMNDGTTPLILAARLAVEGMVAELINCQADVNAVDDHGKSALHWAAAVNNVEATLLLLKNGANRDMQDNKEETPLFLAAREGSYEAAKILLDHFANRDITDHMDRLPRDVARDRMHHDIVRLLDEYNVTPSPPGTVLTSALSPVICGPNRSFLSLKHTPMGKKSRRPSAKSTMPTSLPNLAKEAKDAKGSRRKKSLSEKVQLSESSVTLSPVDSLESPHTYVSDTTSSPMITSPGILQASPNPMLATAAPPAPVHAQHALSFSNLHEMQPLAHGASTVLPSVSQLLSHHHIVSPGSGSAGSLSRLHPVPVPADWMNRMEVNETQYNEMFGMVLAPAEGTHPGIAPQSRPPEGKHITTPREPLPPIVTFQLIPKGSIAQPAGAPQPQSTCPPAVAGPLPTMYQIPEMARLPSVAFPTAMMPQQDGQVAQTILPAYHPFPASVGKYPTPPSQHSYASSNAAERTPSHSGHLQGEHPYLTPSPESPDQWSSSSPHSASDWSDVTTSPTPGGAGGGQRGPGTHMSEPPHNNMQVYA
# [6] = molecular target: Pro-neuregulin-1, membrane-bound isoform (Homo sapiens) (UniProt Q02297); assay: NRG1 binders on small-molecule microarrays, primary screen, psychiatric disease protein project, biochemical, small-molecule microarray, fluorescence 635/667 (AID 1075); conditions: NRG1 binding, 635 nm fluorescence, higher = more signal;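 note: score combines 667 nm spot fluorescence with signal to noise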
# [7] = test system: Neuregulin-1 EGF-like domain; assay: binders of neuregulin-1 EGF-like domain, primary screen, biochemical, small-molecule microarray, 635 nm fluorescence (AID 1081); conditions: small-molecule microarray binding, higher = more signal;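 note: binding of the protein to compounds printed on small-molecule microarray slides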
# [8] = FRG1 promoter luciferase signal modulators, primary screen, FRG1 inhibition for FSHD, cell-based, C2C12 myotubes, firefly/Renilla luciferase, luminescence (AID 1084); conditions: higher = more signal, called active from +8 up or from −8 down
# [9] = binders of probe aFST on microarray, primary screen, stem cell growth factor project, biochemical, small-molecule microarray, fluorescence 635/667 (AID 1086); conditions: higher = more signal;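 note: score merges 667 nm fluorescence with signal-to-noise of each printed compound spot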
# [10] = binders of probe aHhip on microarray, primary screen, stem cell growth factor project, biochemical, small-molecule microarray, fluorescence 635/667 (AID 1087); conditions: higher = more signal;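 note: score merges spot fluorescence at 667nm with spot signal to noise ratio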
# [11] = test system: PRMT1 (protein arginine N-methyltransferase 1); assay: PRMT1 binders on small-molecule microarrays, primary screen, biochemical, small-molecule microarray, 635 nm fluorescence (AID 1088); conditions: small-molecule microarray binding, higher = more signal;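 note: binding of Prmt1 protein to compounds spotted on small-molecule microarray slides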
# [12] = yeast growth modulation, basal conditions, primary screen, YJM789 clinical isolate, OD600, 24 h (AID 1089);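 note: growth of clinical yeast isolate S. cerevisiae YJM 789 seeded 1000 cells per well; test concentration not given here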; conditions: S. cerevisiae YJM789 growth, higher = more signal, called active from +8 up or from −8 down
# [13] = fission yeast growth modulation, primary screen, strain 972, OD600, 24 h, no modulator (AID 1090);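 note: basal condition with compound alone and no growth modifier present; test concentration not given here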; conditions: S. pombe 972 growth, higher = more signal, called active from +8 up or from −8 down
# [14] = S. cerevisiae growth modulation with rapamycin, primary screen, strain BY4716, OD600, 96 h (AID 1091); conditions: higher = more signal, called active from +8 up or from −8 down; note: test concentration not given here
# [15] = molecular target: Torsin-1A-interacting protein 2 (Homo sapiens) (UniProt Q8NFQ8); assay: LULL1 binders on small-molecule microarray, primary screen, cell lysate, human LULL1 lysate, 635/667 nm fluorescence (AID 1092); conditions: hLULL1 lysate binding, 635 nm fluorescence, higher = more signal;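 note: probe is lysate of COS7 cells overexpressing human LULL1; score merges per-feature 667 nm fluorescence with signal-to-noise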
# [16] = E. coli growth modulation, two-sided OD650, primary screen, E. coli filamentation project, strain DRC41, 24 h (AID 1093); conditions: OD650, 24 h, higher = more signal, called active from +8 up or from −8 down;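 note: MC1000 strain lacking acrAB efflux and sulA so SOS filamentation is blocked; test concentration not given here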
# [17] = small-molecule microarray binders of probe aLefty2, primary screen, biochemical, biotinylated probe, 635/667 nm fluorescence (AID 1094); conditions: higher = more signal;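 note: score merges spot fluorescence near 667 nm with spot signal-to-noise ratio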
# [18] = test system: Noggin (protein binding on small-molecule microarray); assay: Noggin binders on small-molecule microarray, primary screen, biochemical, 635/667 nm fluorescence (AID 1095); conditions: 635 nm fluorescence, higher = more signal;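 note: score merges 667 nm feature fluorescence with signal to noise over triplicate slides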
# [19] = molecular target: Neurogenic locus notch homolog protein 3 (Homo sapiens) (UniProt Q9UM47); assay: NOTCH3 binders on small-molecule microarray, primary screen, biochemical, 635/667 nm fluorescence (AID 1096); conditions: NOTCH3 binding, 635 nm fluorescence, higher = more signal
# Chain of Neurogenic locus notch homolog protein 3 (Homo sapiens) (Q9UM47 whole entry, looked up): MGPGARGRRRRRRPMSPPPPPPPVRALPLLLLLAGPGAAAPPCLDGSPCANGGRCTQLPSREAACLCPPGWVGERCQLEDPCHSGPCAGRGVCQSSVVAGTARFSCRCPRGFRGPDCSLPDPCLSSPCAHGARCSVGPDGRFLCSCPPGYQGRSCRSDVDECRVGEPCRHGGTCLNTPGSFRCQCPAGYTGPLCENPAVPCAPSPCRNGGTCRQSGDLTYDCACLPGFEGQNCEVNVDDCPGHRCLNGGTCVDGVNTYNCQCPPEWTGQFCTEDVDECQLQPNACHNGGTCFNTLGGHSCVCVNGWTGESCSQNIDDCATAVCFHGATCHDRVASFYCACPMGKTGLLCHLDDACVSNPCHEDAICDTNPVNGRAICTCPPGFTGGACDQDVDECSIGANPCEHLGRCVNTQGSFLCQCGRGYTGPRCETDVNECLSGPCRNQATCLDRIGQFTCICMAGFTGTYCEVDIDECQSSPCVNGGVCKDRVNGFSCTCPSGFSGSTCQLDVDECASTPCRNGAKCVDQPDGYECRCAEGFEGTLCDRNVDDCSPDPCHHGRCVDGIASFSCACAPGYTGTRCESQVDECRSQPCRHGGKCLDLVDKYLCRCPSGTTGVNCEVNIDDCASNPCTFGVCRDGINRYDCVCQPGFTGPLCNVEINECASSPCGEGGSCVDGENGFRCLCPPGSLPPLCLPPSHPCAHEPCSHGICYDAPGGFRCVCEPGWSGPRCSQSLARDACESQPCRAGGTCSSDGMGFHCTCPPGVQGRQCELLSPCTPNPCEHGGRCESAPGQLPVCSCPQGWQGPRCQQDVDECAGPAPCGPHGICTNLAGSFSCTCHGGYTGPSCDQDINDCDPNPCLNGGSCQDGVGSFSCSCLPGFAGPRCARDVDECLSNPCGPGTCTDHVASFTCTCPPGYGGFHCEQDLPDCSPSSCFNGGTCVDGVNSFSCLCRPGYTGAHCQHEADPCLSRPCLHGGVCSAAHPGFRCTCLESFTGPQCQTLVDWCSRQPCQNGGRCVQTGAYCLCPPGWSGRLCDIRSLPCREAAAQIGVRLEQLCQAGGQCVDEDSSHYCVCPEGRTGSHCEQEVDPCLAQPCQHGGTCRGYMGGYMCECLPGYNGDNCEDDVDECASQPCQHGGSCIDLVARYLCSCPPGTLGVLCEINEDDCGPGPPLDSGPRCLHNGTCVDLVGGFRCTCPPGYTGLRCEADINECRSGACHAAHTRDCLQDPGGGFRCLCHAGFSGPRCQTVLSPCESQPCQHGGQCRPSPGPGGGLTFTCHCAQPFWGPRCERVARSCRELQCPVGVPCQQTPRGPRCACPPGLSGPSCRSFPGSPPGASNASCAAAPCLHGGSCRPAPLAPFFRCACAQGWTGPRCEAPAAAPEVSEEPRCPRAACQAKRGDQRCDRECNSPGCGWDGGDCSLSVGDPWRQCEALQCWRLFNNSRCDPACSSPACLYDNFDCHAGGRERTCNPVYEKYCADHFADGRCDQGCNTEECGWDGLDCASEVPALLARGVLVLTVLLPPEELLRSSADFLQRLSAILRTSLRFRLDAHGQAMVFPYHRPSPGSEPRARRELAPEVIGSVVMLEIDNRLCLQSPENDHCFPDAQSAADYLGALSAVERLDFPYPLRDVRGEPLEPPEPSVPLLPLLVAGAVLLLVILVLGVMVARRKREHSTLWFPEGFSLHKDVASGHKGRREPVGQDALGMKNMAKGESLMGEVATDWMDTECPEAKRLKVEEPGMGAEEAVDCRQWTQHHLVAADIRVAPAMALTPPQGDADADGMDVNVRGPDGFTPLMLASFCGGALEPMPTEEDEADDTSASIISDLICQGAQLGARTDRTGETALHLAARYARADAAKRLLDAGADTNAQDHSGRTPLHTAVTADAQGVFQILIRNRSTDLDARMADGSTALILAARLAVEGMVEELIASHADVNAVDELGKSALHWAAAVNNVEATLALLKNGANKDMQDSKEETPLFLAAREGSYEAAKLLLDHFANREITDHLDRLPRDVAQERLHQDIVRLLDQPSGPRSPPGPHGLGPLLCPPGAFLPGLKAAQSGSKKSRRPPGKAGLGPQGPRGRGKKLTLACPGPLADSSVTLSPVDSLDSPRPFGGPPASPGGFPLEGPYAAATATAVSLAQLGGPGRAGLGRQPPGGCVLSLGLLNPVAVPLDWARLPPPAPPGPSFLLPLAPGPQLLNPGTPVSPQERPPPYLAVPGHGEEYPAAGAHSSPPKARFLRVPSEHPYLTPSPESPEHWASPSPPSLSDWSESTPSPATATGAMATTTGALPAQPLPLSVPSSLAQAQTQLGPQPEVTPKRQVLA
# [20] = small-molecule microarray binders of probe aEGFR, primary screen, biochemical, biotinylated probe, 635/667 nm fluorescence (AID 1097); conditions: higher = more signal;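 note: probe is a biotinylated anti-EGFR antibody binding compounds printed on slides; score combines fluorescence near 667 nm and signal to noise of each spot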
SMILES,composite z-score [1],composite z-score [2],composite z-score [3],composite z-score [4],composite z-score [5],composite z-score [6],composite z-score [7],z-score [8],composite z-score [9],composite z-score [10],composite z-score [11],z-score [12],z-score [13],z-score [14],composite z-score [15],z-score [16],composite z-score [17],composite z-score [18],composite z-score [19],composite z-score [20]
CCN1C(=O)[C@H]2[C@H]3[C@H](O)[C@H](O)CC(=NNC(=O)OCc4ccc(OC)cc4)[C@@H]3CC[C@H]2C1=O,1.28,-0.0691,-0.0235,0.0306,-0.213,-0.295,-0.46,0.127 (inactive),0.508,-0.374,-0.235,-1.31 (inactive),-1.45 (inactive),-0.287 (inactive),0.0228,0.214 (inactive),0.241,0.51,-0.428,-0.113
O=C1[C@H]2[C@H]3[C@H](O)[C@H](O)CC(=NOCc4ccccc4)[C@@H]3CC[C@H]2C(=O)N1C[C@@H]1CCCO1,-0.278,-0.22,-0.116,-0.125,0.176,0.0461,-0.288,1.36 (inactive),0.271,-0.27,-0.423,-0.857 (inactive),0.767 (inactive),-0.369 (inactive),0.292,1.27 (inactive),-0.114,0.228,0.237,-0.0151
C[C@@H](c1ccccc1)N1C(=O)[C@H]2[C@H]3[C@H](O)[C@H](O)CC(=O)[C@H]3CC[C@H]2C1=O,-0.483,0.107,-0.0878,0.443,0.896,0.286,0.477,-0.12 (inactive),0.0442,-0.0994,0.157,-0.394 (inactive),-0.197 (inactive),0.134 (inactive),0.461,0.541 (inactive),-0.0483,0.482,0.521,-0.108
C#CCCCON=C1C[C@@H](O)[C@@H](O)[C@@H]2[C@@H]3C(=O)N(c4ccc(F)cc4F)C(=O)[C@@H]3CC[C@H]12,-0.381,0.872,-0.0788,0.216,0.342,0.454,0.765,-1.17 (inactive),0.326,0.0373,1.43,-0.989 (inactive),-1.41 (inactive),-1.5 (inactive),2.13,0.534 (inactive),-0.226,0.844,0.793,-0.0187
Cc1ccc(S(=O)(=O)OC[C@H]2CN3[C@H](c4ccc(Br)cc4)[C@@H](C)CC[C@H]3C(=O)O2)cc1,-0.307,0.0709,-0.106,0.255,0.0993,0.0865,1.01,-0.636 (inactive),-0.164,-0.191,1.23,-0.855 (inactive),-17.8 (active),-3.38 (inactive),1.3,2.18 (inactive),-0.259,1.24,0.323,-0.136
COc1cccc([C@H]2Oc3ccc(OC)cc3C(=NOC[C@@H](O)[C@H]3O[C@@H]4OC(C)(C)O[C@@H]4[C@H]3O)[C@@H]2O)c1,-0.117,0.146,-0.0533,0.289,0.533,-0.242,0.54,5.07 (inactive),0.149,-0.194,0.775,-0.797 (inactive),-2.21 (inactive),-1.62 (inactive),0.347,0.932 (inactive),-0.0616,0.449,0.456,0.0746
CCc1cc2c(nc1CC)CCN(CCC(C)=NOC[C@H]1O[C@H](c3ccccc3)C=C[C@@H]1Oc1ccc(OC)cc1)C2,0.0529,0.732,-0.178,-0.147,-0.391,0.121,0.734,1.39 (inactive),0.0567,0.12,0.841,-0.837 (inactive),-5.85 (inactive),-0.473 (inactive),0.825,-0.782 (inactive),-0.164,0.0346,0.215,-0.0549
CC(C)=CCCC(C)=CCON=C1C[C@@H](O)[C@@H](O)[C@@H]2[C@@H]3C(=O)N(C4CCCCC4)C(=O)[C@@H]3CC[C@@H]12,1.18,0.76,-0.132,0.332,-0.0557,-0.148,0.598,0.735 (inactive),0.0152,-0.374,0.614,-0.671 (inactive),-2.8 (inactive),-0.513 (inactive),-0.687,-0.257 (inactive),-0.15,0.615,-0.407,-0.0956
CC(C)(C)N1C(=O)[C@H]2[C@H]3[C@H](O)C=CC(=O)[C@@H]3CC[C@H]2C1=O,-0.623,0.0741,-0.132,0.412,0.437,-0.261,0.368,-0.757 (inactive),0.229,0.0251,-0.832,0.985 (inactive),0.632 (inactive),1.12 (inactive),-0.117,0.208 (inactive),-0.0258,0.891,0.604,0.0469
CC(C)=NO[C@H](C)c1cn([C@H](CO)Cc2ccccc2)nn1,-0.125,0.364,-0.0737,-0.116,0.0781,0.274,0.316,-0.266 (inactive),0.0676,0.0972,0.325,-0.43 (inactive),-0.594 (inactive),0.245 (inactive),1.09,0.208 (inactive),-0.166,-0.0003,0.104,-0.0406
